Measurements taken from PubChem BioAssay.
For some assays here: Entries with a potency or affinity are not part of this list. The source made the active and inactive calls. Unless noted, how the calls were made is not given here.

Key:
[1] = antimalarial activity against Dd2 strain (AID 2302;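 active means growth inhibition above 50% at the single 2 µM test dose, taken to imply half-maximal potency below 2 µM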;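 further: 0% = DMSO untreated growth and 100% = chloroquine plus artemisinin killed control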); conditions: P. falciparum Dd2 in RBCs, LDH growth readout, 72 h; at 2 µM; stronger effect = higher value
[2] = HepG2 cytotoxicity, primary screen, cytotoxicity control for P. falciparum antimalarial project, cell-based, ATP luminescence (AID 2303;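 active means inhibition above 50%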;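 further: 0% = DMSO wells and 100% = digitonin-killed cells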); conditions: HepG2 viability, 24-48 h, at 10 µM, stronger effect = higher value
[3] = target: L-lactate dehydrogenase (Plasmodium falciparum (isolate CDC / Honduras)) (UniProt Q27743); test: PfLDH activity inhibition – cell lysate, 3D7 strain, counter-screen for P. falciparum growth inhibition project (AID 2304);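 further: 0% = vehicle and 100% = reference inhibitor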; conditions: P. falciparum 3D7 crude extract, LDH APAD/NBT absorbance; at 2 µM; stronger effect = higher value
L-lactate dehydrogenase (Plasmodium falciparum (isolate CDC / Honduras)), sequence (Q27743 whole entry, looked up): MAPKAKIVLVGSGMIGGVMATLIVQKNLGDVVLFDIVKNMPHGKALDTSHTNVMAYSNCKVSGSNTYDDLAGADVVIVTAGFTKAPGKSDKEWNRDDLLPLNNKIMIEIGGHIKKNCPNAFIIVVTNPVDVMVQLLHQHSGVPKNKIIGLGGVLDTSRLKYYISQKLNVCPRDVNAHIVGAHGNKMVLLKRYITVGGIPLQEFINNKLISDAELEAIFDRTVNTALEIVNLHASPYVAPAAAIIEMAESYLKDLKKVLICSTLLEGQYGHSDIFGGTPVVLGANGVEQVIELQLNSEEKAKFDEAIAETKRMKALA

[4] = inhibition of 3D7 malaria parasite growth – strain 3D7 (AID 2306);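 further: 0% = DMSO wells and 100% = chloroquine plus artemisinin control wells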; conditions: P. falciparum 3D7 erythrocytic growth, LDH absorbance, 72 h; at 2 µM; stronger effect = higher value
[5] = target: Calcium-dependent protein kinase 1 (Plasmodium falciparum (isolate 3D7)) (UniProt P62344); test: PfCDPK1 kinase inhibitors, biochemical, TCAMS library (AID 1159585; cut-off not given, nearly all actives have IC50 up to about 0.98 µM;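 further: inhibitors leave more ATP so luminescence rises with inhibition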); conditions: recombinant PfCDPK1, Kinase-Glo ATP depletion luminescence
Calcium-dependent protein kinase 1 (Plasmodium falciparum (isolate 3D7)), sequence (P62344 whole entry, looked up): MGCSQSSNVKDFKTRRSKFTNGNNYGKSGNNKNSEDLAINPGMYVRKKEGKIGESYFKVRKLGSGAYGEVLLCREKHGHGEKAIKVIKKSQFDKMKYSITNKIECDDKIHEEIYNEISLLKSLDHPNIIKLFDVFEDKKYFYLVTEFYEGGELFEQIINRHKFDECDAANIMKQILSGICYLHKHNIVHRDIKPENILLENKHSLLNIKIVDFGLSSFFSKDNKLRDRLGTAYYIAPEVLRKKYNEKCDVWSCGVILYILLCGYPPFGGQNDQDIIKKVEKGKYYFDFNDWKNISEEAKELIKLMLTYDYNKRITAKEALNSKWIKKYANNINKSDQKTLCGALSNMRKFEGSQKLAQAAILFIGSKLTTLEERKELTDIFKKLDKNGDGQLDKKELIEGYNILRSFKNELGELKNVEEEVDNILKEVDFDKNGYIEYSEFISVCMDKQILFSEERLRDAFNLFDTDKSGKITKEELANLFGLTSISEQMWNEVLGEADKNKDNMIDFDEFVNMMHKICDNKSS

[6] = target: Plasmodium falciparum protein kinase 6 (PK6, PF3D7_1337100) (UniProt Q8IDW1); test: PfPK6 kinase inhibitors, biochemical, TCAMS library (AID 1159586); conditions: recombinant PfPK6, Kinase-Glo ATP depletion luminescence
Plasmodium falciparum protein kinase 6 (PK6, PF3D7_1337100), sequence (Q8IDW1 1-305): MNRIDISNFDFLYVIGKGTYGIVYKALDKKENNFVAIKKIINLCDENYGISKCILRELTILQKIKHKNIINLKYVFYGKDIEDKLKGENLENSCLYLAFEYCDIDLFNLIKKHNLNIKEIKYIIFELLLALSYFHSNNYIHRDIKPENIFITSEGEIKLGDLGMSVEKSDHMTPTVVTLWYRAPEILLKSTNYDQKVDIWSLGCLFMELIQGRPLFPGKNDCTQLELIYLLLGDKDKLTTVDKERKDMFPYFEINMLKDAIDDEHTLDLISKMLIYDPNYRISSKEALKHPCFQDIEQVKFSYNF

[7] = target: Protein kinase 7 (PK7), Plasmodium falciparum 3D7 (PF3D7_0213400) (UniProt Q7YTF7); test: inhibition of Plasmodium PK7 catalytic activity – biochemical, TCAMS antimalarial set, Kinase-Glo luminescence (AID 1159587); conditions: recombinant PfPK7, Kinase-Glo ATP depletion luminescence
Protein kinase 7 (PK7), Plasmodium falciparum 3D7 (PF3D7_0213400), sequence (Q7YTF7 1-343): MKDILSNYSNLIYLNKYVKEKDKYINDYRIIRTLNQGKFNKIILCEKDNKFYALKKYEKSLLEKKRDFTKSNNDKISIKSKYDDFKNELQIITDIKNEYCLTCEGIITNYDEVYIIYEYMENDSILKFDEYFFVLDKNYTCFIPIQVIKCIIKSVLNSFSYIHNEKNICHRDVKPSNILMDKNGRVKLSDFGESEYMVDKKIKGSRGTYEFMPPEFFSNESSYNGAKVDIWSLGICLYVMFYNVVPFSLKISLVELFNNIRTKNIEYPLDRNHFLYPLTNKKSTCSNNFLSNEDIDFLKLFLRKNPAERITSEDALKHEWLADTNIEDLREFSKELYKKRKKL

[8] = target: Calcium-dependent protein kinase 4 (Plasmodium falciparum (isolate 3D7)) (UniProt Q8IBS5); test: PfCDPK4 kinase inhibitors, biochemical, TCAMS library (AID 1159588; cut-off not given, nearly all actives have IC50 up to about 0.91 µM); conditions: recombinant PfCDPK4, Kinase-Glo ATP depletion luminescence
Calcium-dependent protein kinase 4 (Plasmodium falciparum (isolate 3D7)), sequence (Q8IBS5 whole entry, looked up): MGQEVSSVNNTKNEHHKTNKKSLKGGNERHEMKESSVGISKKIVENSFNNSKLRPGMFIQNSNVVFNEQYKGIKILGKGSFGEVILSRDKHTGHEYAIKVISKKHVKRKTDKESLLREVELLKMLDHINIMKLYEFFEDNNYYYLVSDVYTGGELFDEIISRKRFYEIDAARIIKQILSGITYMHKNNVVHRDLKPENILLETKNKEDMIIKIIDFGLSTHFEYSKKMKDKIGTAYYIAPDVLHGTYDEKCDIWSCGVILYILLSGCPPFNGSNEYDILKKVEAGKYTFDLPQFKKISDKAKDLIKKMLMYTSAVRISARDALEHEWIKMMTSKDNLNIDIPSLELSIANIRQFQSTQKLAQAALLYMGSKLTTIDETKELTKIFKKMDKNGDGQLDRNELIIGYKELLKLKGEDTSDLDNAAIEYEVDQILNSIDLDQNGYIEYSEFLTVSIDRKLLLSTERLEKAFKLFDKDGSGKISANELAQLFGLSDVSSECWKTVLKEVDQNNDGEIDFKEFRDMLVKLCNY

CC(C)c1ccc(NS(=O)(=O)c2cccc(C(=O)NC3CCN(CC4CCCCC4)CC3)c2)cc1
active: growth inhibition [1] 69% | inhibition [2] 71% | growth inhibition [4] 93%
inactive: inhibition [3] 0% | outcome [5] | outcome [6] | outcome [7] | outcome [8]

COc1ccc(Nc2nccc(-c3ccc4c(-c5ccsc5)cnc(N)c4c3)n2)cc1
inactive: inhibition [2] 38% | inhibition [3] -1% | outcome [5] | outcome [6] | outcome [7] | outcome [8]
active: growth inhibition [1] 98% | growth inhibition [4] 101%

Cc1cccc2[nH]c(-c3cccc(-c4ccc(C(=O)NCCc5ccc(O)c(=O)[nH]5)cc4)c3)nc12
active: growth inhibition [4] 85%
inactive: growth inhibition [1] 30% | inhibition [2] 20% | inhibition [3] -1% | outcome [5] | outcome [6] | outcome [7] | outcome [8]

COc1ccc(CNc2nc(NCc3ccccc3)c3cc(OC)c(OC)cc3n2)cc1OC
active: growth inhibition [1] 99% | growth inhibition [4] 103%
inactive: inhibition [2] 24% | inhibition [3] -6% | outcome [5] | outcome [6] | outcome [7] | outcome [8]

CCC1CCc2cc(N)cc(-c3nc4c(c(C)nn4CC)c(=O)[nH]3)c2O1 (stereo not given)
inactive: growth inhibition [1] 42% | inhibition [2] -3% | inhibition [3] -4% | outcome [5] | outcome [6] | outcome [7] | outcome [8]
active: growth inhibition [4] 86%

CN1CCC(C(=O)N(Cc2ccc(-c3ccc(CNCCc4ccc(S(C)(=O)=O)cc4)cn3)cc2)C2Cc3ccccc3C2)CC1
active: growth inhibition [4] 98%
inactive: growth inhibition [1] 49% | inhibition [2] 21% | inhibition [3] -2% | outcome [5] | outcome [6] | outcome [7] | outcome [8]

COc1ccc(Nc2nccc(-c3ccc4ccnc(NCCCCN)c4c3)n2)cc1
active: growth inhibition [4] 95%
inactive: growth inhibition [1] 47% | inhibition [2] 15% | inhibition [3] 6% | outcome [5] | outcome [6] | outcome [7] | outcome [8]

O=C(/C=C/c1ccc(Cl)c(Cl)c1)NCCCCCN1CCC(c2c[nH]c3ccc(O)cc23)CC1
inactive: growth inhibition [1] 0% | inhibition [2] 20% | inhibition [3] 3% | outcome [5] | outcome [6] | outcome [7] | outcome [8]
active: growth inhibition [4] 101%

CC1(C)N=C(N)N=C(N)N1OCCCOc1ccccc1N
inactive: inhibition [3] 8% | outcome [5] | outcome [6] | outcome [7] | outcome [8]
active: growth inhibition [1] 95% | inhibition [2] 70% | growth inhibition [4] 93%

COc1ccc(Nc2cc(C)nc(Nc3ccc(NC(C)=O)cc3)n2)cc1
active: growth inhibition [4] 98%
inactive: growth inhibition [1] 31% | inhibition [2] 16% | inhibition [3] -1% | outcome [5] | outcome [6] | outcome [7] | outcome [8]

Cc1cc(N[C@@H](Cc2ccccc2)C(=O)NCc2cccs2)nc(NCC2CCCCC2)n1
inactive: inhibition [2] -5% | inhibition [3] 0% | outcome [5] | outcome [6] | outcome [7] | outcome [8]
active: growth inhibition [1] 92% | growth inhibition [4] 100%

CN(c1ccccc1)c1ccnc(/N=C(\N)Nc2ccc(Cl)cc2)n1
active: growth inhibition [4] 87%
inactive: growth inhibition [1] 6% | inhibition [2] 30% | inhibition [3] -1% | outcome [5] | outcome [6] | outcome [7] | outcome [8]

c1ccc2nc(NCCCCCCCCNc3ccc4ccccc4n3)ccc2c1
inactive: growth inhibition [1] 37% | inhibition [3] -5% | outcome [5] | outcome [6] | outcome [7] | outcome [8]
active: inhibition [2] 52% | growth inhibition [4] 100%

CN1CCN(c2ccnc3ccc(NC(=O)c4ccc(Cl)c(Cl)c4)cc23)CC1
inactive: inhibition [2] 4% | inhibition [3] 2% | outcome [5] | outcome [6] | outcome [7] | outcome [8]
active: growth inhibition [1] 64% | growth inhibition [4] 100%

CC(CN1CCN(C)CC1)C(=O)Nc1ccc(-c2cccc(-c3nc4ccc(C(F)(F)F)cc4[nH]3)c2)cc1 (stereo not given)
inactive: inhibition [2] 16% | inhibition [3] -6% | outcome [5] | outcome [6] | outcome [7] | outcome [8]
active: growth inhibition [1] 96% | growth inhibition [4] 99%

C[C@H]1CN(Cc2cccc(-c3cc(CNC(=O)c4cccc(CN5CCN(C/C=C/c6ccccc6)CC5)c4)ccc3F)c2)CCN1
active: inhibition [2] 98% | growth inhibition [4] 98%
inactive: growth inhibition [1] 46% | inhibition [3] -2% | outcome [5] | outcome [6] | outcome [7] | outcome [8]

Cc1cccc2[nH]c(-c3cccc(-c4ccc(CNCCc5ccncc5)cc4)c3)nc12
active: growth inhibition [1] 100% | growth inhibition [4] 100%
inactive: inhibition [2] 40% | inhibition [3] -2% | outcome [5] | outcome [6] | outcome [7] | outcome [8]

Cc1cccc2[nH]c(-c3ccc(-c4cccc(C(=O)N5CCCCC5C(C)O)c4)s3)nc12 (stereo not given)
active: growth inhibition [1] 53% | growth inhibition [4] 101%
inactive: inhibition [2] 27% | inhibition [3] -1% | outcome [5] | outcome [6] | outcome [7] | outcome [8]

Cc1nc(NC2=NCN(CCCN3CCOCC3)CN2)nc2c(C)cccc12
inactive: inhibition [2] 17% | inhibition [3] 4% | outcome [5] | outcome [6] | outcome [7] | outcome [8]
active: growth inhibition [1] 62% | growth inhibition [4] 89%

CN1CCC(N2CCN(CCOc3cc(NC(=O)/C=C/c4ccccc4Cl)ccc3Br)CC2)CC1
inactive: inhibition [2] 36% | inhibition [3] -1% | outcome [5] | outcome [6] | outcome [7] | outcome [8]
active: growth inhibition [1] 99% | growth inhibition [4] 101%

COc1ccc(Cl)cc1N1CCN(CCCNC(=O)c2ccc(-c3nc4cc(Cl)c(C)cc4[nH]3)c(F)c2)CC1
active: growth inhibition [1] 91% | growth inhibition [4] 99%
inactive: inhibition [2] -1% | inhibition [3] -6% | outcome [5] | outcome [6] | outcome [7] | outcome [8]

Fc1c(CNCC2CCN(CC3CCCCC3)CC2)cccc1C(F)(F)F
inactive: growth inhibition [1] 7% | inhibition [2] 35% | inhibition [3] 3% | outcome [5] | outcome [6] | outcome [7] | outcome [8]
active: growth inhibition [4] 93%

COc1ccc(-c2ccc(NC(=O)c3cccc(C#N)c3)cc2)cc1CN1CCCC(C(N)=O)C1 (stereo not given)
active: growth inhibition [4] 98%
inactive: growth inhibition [1] 44% | inhibition [2] 12% | inhibition [3] 0% | outcome [5] | outcome [6] | outcome [7] | outcome [8]

COC(=O)c1cccc(N2CCN(CCCNC(=O)/C(=C/C=C/c3cc4cc(Cl)c(Cl)cc4[nH]3)OC)CC2)c1
active: growth inhibition [1] 59% | growth inhibition [4] 100%
inactive: inhibition [2] 38% | inhibition [3] -1% | outcome [5] | outcome [6] | outcome [7] | outcome [8]

COc1ccc2nccc([C@@H](O)CN3CCC(NC/C=C/c4cccnc4)CC3)c2c1
active: growth inhibition [4] 100%
inactive: growth inhibition [1] 19% | inhibition [2] -7% | inhibition [3] -2% | outcome [5] | outcome [6] | outcome [7] | outcome [8]

CCNc1cc(C(=O)N[C@@H](Cc2ccccc2)[C@H](O)CNC2(CC)CCCCC2)cc(N2CCCCS2(=O)=O)c1
active: growth inhibition [1] 98% | growth inhibition [4] 98%
inactive: inhibition [2] 3% | inhibition [3] -3% | outcome [5] | outcome [6] | outcome [7] | outcome [8]

CCCCNCc1ccc(-c2nc(CN(CCCn3ccnc3)C(=O)Nc3ccc(CC)cc3)cs2)cc1
active: growth inhibition [1] 56% | growth inhibition [4] 101%
inactive: inhibition [2] 21% | inhibition [3] 6% | outcome [5] | outcome [6] | outcome [7] | outcome [8]

C[C@H](Cc1ccc(C(=O)OC(c2ccccc2)c2ccccc2)cc1)NC[C@H](O)c1ccccc1
active: growth inhibition [1] 98% | inhibition [2] 83% | growth inhibition [4] 100%
inactive: inhibition [3] -3% | outcome [5] | outcome [6] | outcome [7] | outcome [8]

COc1ccc(NC(=O)[C@H](CC(C)C)Nc2cc(C)nc(NCCOc3ccccc3)n2)cc1
active: growth inhibition [1] 65% | growth inhibition [4] 100%
inactive: inhibition [2] -1% | inhibition [3] 4% | outcome [5] | outcome [6] | outcome [7] | outcome [8]

Cc1cc(NN=Cc2ccc(Cl)cc2)c2cccc(C)c2n1
inactive: growth inhibition [1] 47% | inhibition [2] -1% | inhibition [3] 2% | outcome [5] | outcome [6] | outcome [7] | outcome [8]
active: growth inhibition [4] 103%

Cc1cc2ccc(-c3cccc(CN)c3)cc2nc1N
active: growth inhibition [4] 100%
inactive: growth inhibition [1] 1% | inhibition [2] -4% | inhibition [3] -6% | outcome [5] | outcome [6] | outcome [7] | outcome [8]

Cc1ccccc1C1CCN(C2CCC(NC(=O)c3ccc(-c4ccccn4)s3)CC2)CC1 (stereo not given)
active: growth inhibition [4] 87%
inactive: growth inhibition [1] 17% | inhibition [2] 32% | inhibition [3] -1% | outcome [5] | outcome [6] | outcome [7] | outcome [8]

CC(C)CCNc1nc(NCCCc2ccccc2)c2cc(O)ccc2n1
inactive: inhibition [2] 14% | inhibition [3] -1% | outcome [5] | outcome [6] | outcome [7] | outcome [8]
active: growth inhibition [1] 95% | growth inhibition [4] 101%

CN1CCN(c2ccnc3ccc(NC(=O)Cc4cccc(Cl)c4Cl)cc23)CC1
active: growth inhibition [1] 64% | growth inhibition [4] 102%
inactive: inhibition [2] 8% | inhibition [3] 3% | outcome [5] | outcome [6] | outcome [7] | outcome [8]

CCn1cc(CN2CCCC(C(=O)Nc3ccc(-c4nc5ccccc5[nH]4)cc3)C2)c(C)n1 (stereo not given)
inactive: growth inhibition [1] 28% | inhibition [2] 22% | inhibition [3] 2% | outcome [5] | outcome [6] | outcome [7] | outcome [8]
active: growth inhibition [4] 100%

Cc1cccc2[nH]c(-c3ccc(-c4ccc(CNCc5cccc(N)c5)cc4)s3)nc12
inactive: inhibition [2] 10% | inhibition [3] -2% | outcome [5] | outcome [6] | outcome [7] | outcome [8]
active: growth inhibition [1] 78% | growth inhibition [4] 102%

Nc1nccc(-c2ccc3c(/C=C/c4ccccc4)cnc(N)c3c2)n1
inactive: inhibition [2] 32% | inhibition [3] 2% | outcome [5] | outcome [6] | outcome [7] | outcome [8]
active: growth inhibition [1] 100% | growth inhibition [4] 101%

FC(F)(F)c1ccc2nc(-c3ccc(-c4ccc(CN5CCN(c6cnccn6)CC5)cc4)s3)[nH]c2c1
active: growth inhibition [1] 99% | growth inhibition [4] 101%
inactive: inhibition [2] 23% | inhibition [3] -7% | outcome [5] | outcome [6] | outcome [7] | outcome [8]

O=C(Nc1ccc(C(F)(F)F)cc1)c1cccc(S(=O)(=O)NC2CCN(CC3CCCCC3)C2)c1 (stereo not given)
inactive: growth inhibition [1] 10% | inhibition [2] 32% | inhibition [3] -2% | outcome [5] | outcome [6] | outcome [7] | outcome [8]
active: growth inhibition [4] 98%

NC(N)=NN=Cc1c2ccccc2c(Cl)c2cc(Cl)ccc12
active: growth inhibition [4] 97%
inactive: growth inhibition [1] 28% | inhibition [2] 26% | inhibition [3] -3% | outcome [5] | outcome [6] | outcome [7] | outcome [8]
